Measured values published in PubChem BioAssay (EPA / NIEHS).
Results filed as inconclusive are left out. The source made the active and inactive calls. How the source made its calls, unless noted: active means hit-call score of the fitted dose curve at least 0.9, where 1 is the maximum; inactive means score below 0.9.

Key:
[1] = CCTE_Shafer_MEA_acute_burst_percentage_mean: CCTE's Neural Acute Assay for Percentage of Spikes in a Burst, Shafer Lab (AID 2284017);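 on AC50: curve fitted for loss of signal so potency reflects decreased burst percentage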
In short: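 Compounds were tested at 0.03-40 uM on primary rat cortical neuron networks grown over microelectrodes, with at least three wells per compound. Spontaneous firing was recorded for 40 min before and 40 min after dosing, and the change in burst percentage was computed per well.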

[2] = CCTE_Shafer_MEA_acute_burst_percentage_std: CCTE's Neural Acute Assay for Standard Deviation of Burst Percentage, Shafer Lab (AID 2284018);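 further: fitted in the negative direction so actives lower burst percentage SD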
In short: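 Rat primary cortical neurons on 48-well MEAs, DIV 13 or 15, 37 C. 40-min baseline then 40-min recording with compound (0.03-40 uM); well-level SD of per-electrode burst spike percentage, expressed as percent change from baseline.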

[3] = CCTE_Shafer_MEA_acute_per_network_burst_spike_number_std: CCTE's Neural Acute Assay for Standard Deviation of Number of Spikes in a Network Burst, Shafer Lab (AID 2284020);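 further: fitted for decrease in spike-number SD versus DMSO so actives lower it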
In short: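 Rat primary cortical neurons on 48-well MEA (16 electrodes/well), treated DIV 13 or 15 at 0.03-40 uM, ≥3 wells per compound. 40 min recordings at 37 C before and after dosing; value is percent change in network-burst spike-number SD, negative direction vs DMSO.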

[4] = CCTE_Shafer_MEA_acute_per_network_burst_electrodes_number_mean: CCTE's Neural Acute Assay for Mean Number of Electrodes in a Network Burst, Shafer Lab (AID 2284021);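 further: curves fitted for decreases only so hits reduce electrodes per burst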
In short: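 Percent change from baseline was computed as mean electrode count per network burst, comparing 40 min recordings before and during compound (0.03-40 uM) exposure. Cultures were rat cortical neurons at DIV 13 or 15, recorded on MEAs at 37 C with an adaptive 8x rms threshold.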

[5] = CCTE_Shafer_MEA_acute_network_burst_percentage: CCTE's Neural Acute Assay for Percentage of Network Bursts, Shafer Lab (AID 2284022);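 further: curves fitted for loss so actives lower network burst percentage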
In short: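 Network burst percentage (spikes in network bursts divided by total spikes) recorded at 37 C over 40 min baseline and 40 min after compound, 0.03-40 uM, in rat cortical cultures at DIV 13 or 15. Analysed as percent change from baseline versus DMSO.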

[6] = CCTE_Shafer_MEA_acute_cross_correlation_area: CCTE's Neural Acute Assay for Area of Cross Correlation, Shafer Lab (AID 2284024);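 further: area under pooled inter-electrode spike cross-correlation near zero lag as percent change from own baseline; curves fitted for loss of cross-correlation area so actives lower synchrony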
In short: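 Percent change in well-wide cross-correlation area (window around zero lag) between 40 min baseline and 40 min post-compound recordings, 37 C; rat cortical cultures on MEA at DIV 13 or 15, dosed 0.03-40 uM, wells needing >/= 10 active electrodes.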

[7] = CCTE_Shafer_MEA_acute_cross_correlation_HWHM: CCTE's Neural Acute Assay for Cross Correlation at Half Width at Half Maximum, Shafer Lab (AID 2284026);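 further: percent change per well from pre-dose baseline in spike cross-correlogram half width; hits are a decrease in cross-correlogram half width relative to DMSO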
In short: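 Per-well percent change in cross-correlogram half width at half maximum, derived from 40-min recordings before and after compound (0.03-40 uM) at 37 C. Cultures were rat cortical neurons, DIV 13 or 15, with adaptive spike detection at 8x rms.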

[8] = CCTE_Shafer_MEA_acute_synchrony_index: CCTE's Neural Acute Assay for Synchrony, Shafer Lab (AID 2284027);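 further: fitted for loss of signal so actives lower synchrony relative to DMSO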
In short: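 Readout is percent change in the unitless network synchrony index (0 low, 1 high) between a 40-min baseline and a 40-min recording in compound. Cultures were primary rat cortical neurons on MEAs, treated at 0.03-40 uM on DIV 13 or 15.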

[9] = CCTE_Shafer_MEA_dev_firing_rate_mean: CCTE's Neural Network Formation Assay for Mean Firing Rate, Shafer Lab (AID 2284031)
In short: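 Rat primary cortical neurons were seeded on multielectrode arrays and treated from plating through day 12, with redosing at each feed. Spontaneous spiking was recorded four times; mean firing rate AUC was fitted downward against DMSO.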

[10] = CCTE_Shafer_MEA_dev_per_burst_spike_percent: CCTE's Neural Network Formation Assay for Percent of Spikes in a Burst, Shafer Lab (AID 2284032)
In short: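 Rat primary cortical neurons on 16-electrode MEA wells, dosed from plating day 0 for 12 days with renewal on DIV 5 and 9; spikes-in-bursts percentage averaged over bursting electrodes, collapsed as AUC across days 5, 7, 9, 12; loss direction versus DMSO.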

[11] = CCTE_Shafer_MEA_dev_active_electrodes_number: CCTE's Neural Network Formation Assay for Number of Active Electrodes, Shafer Lab (AID 2284040; active means hit-call score of the fitted dose curve at least 0.9, where 1 is the maximum)
In short: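 Primary rat cortical neurons on 16-electrode MEA wells, exposed from day 0 through day 12 with compound renewed at DIV 5 and 9 feeds. Active electrodes (mean firing ≥5 spikes/min) counted at DIV 5, 7, 9, 12; trapezoidal AUC across days, loss-of-signal versus DMSO.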

[12] = CCTE_Shafer_MEA_dev_burst_rate: CCTE's Neural Network Formation Assay for Burst Rate, Shafer Lab (AID 2284042)
In short: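 Developmental network assay measuring how 12-day exposure of rat cortical neuron cultures alters bursting on extracellular MEA recordings. Values are AUC of well-mean burst rate across four recording days, relative to DMSO vehicle.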

[13] = CCTE_Shafer_MEA_dev_bursting_electrodes_number: CCTE's Neural Network Formation Assay for Number of Bursting Electrodes, Shafer Lab (AID 2284043; active means hit-call score of the fitted dose curve at least 0.9, where 1 is the maximum)
In short: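 Primary rat cortical neurons plated on 16-electrode MEA wells, exposed from day 0 with compound renewed at DIV 5 and 9. Electrodes bursting ≥1 burst per 2 min counted on days 5, 7, 9 and 12; trapezoidal AUC across days, fitted for loss versus DMSO.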

[14] = biological target: Estrogen receptor (Homo sapiens) (UniProt P03372); experiment: CCTE_Deisenroth_AIME_384WELL_LUC_Active: CCTE's 384-well Estrogen Receptor Transactivation Assay with AIME metabolic competence (ERTA luciferase; metabolism positive), Deisenroth Lab (AID 2284030; active means hit-call score of the fitted dose curve at least 0.9, where 1 is the maximum)
Estrogen receptor (Homo sapiens), sequence (P03372 whole entry, looked up): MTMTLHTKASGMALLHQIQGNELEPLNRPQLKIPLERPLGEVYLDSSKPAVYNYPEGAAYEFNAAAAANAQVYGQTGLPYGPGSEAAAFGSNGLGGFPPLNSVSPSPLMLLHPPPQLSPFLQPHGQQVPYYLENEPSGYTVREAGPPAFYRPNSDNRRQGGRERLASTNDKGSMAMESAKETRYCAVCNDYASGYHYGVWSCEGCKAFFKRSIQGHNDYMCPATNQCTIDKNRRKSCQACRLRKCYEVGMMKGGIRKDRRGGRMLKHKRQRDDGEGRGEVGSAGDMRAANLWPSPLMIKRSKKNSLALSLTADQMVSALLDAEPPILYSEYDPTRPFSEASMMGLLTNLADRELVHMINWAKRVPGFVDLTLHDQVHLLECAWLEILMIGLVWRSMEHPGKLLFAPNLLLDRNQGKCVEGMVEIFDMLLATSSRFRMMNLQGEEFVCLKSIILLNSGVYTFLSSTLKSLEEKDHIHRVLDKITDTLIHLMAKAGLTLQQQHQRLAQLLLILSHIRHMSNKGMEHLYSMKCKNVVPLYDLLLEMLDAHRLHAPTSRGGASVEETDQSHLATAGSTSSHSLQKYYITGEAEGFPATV
In short: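 VM7Luc4E2 breast cells were given, for 24 hours, medium pre-incubated for 2 hours with parent chemical (0.002-200 uM, 10 concentrations) and alginate-encapsulated phenobarbital/beta-naphthoflavone-induced rat hepatic S9. Luciferase gain of signal was fitted against 17beta-estradiol; n=4 or more.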

[15] = biological target: Estrogen receptor (Homo sapiens) (UniProt P03372); experiment: CCTE_Deisenroth_AIME_384WELL_LUC_Inactive: CCTE's 384-well Estrogen Receptor Transactivation Assay without AIME metabolic competence (ERTA luciferase; metabolism negative), Deisenroth Lab (AID 2284038; active means hit-call score of the fitted dose curve at least 0.9, where 1 is the maximum;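 further: VM7Luc4E2 breast cells given medium preincubated 2 h with S9-free microspheres; hits raise estrogen receptor luciferase signal so potencies reflect agonists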)
In short: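 Metabolism-negative mode: chemicals (10-point, 0.002–200 uM) held 2 h with alginate-water microspheres, then conditioned medium applied to VM7Luc4E2 cells for 24 h. Luciferase induction referenced to 17beta-estradiol.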

[16] = CCTE_Deisenroth_AIME_384WELL_CTox_Inactive: Cytotoxicity Assessment (CTOX) in CCTE's 384-well Estrogen Receptor Transactivation Assay without AIME metabolic competence (metabolism negative), Deisenroth Lab (AID 2284039; active means hit-call score of the fitted dose curve at least 0.9, where 1 is the maximum;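 further: cell viability via live-cell protease substrate cleaved to fluorescent probe; cells exposed 24 h to medium preincubated 2 h with alginate-water beads without S9; loss of fluorescence signal means loss of viability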)
In short: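 Fluorescence from a live-cell protease substrate, read after 24 h in VM7Luc4E2 cells, indicated viability. Test medium came from a 2 h AIME step without hepatic S9 (alginate-water microspheres); concentrations spanned 0.002 - 200 uM, single technical replicate per run.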

[17] = biological target: Estrogen receptor (Homo sapiens) (UniProt P03372); experiment: CCTE_Deisenroth_AIME_384WELL_LUC_Shift: CCTE's 384-well Estrogen Receptor Transactivation Assay with AIME metabolic competence data shift (ERTA luciferase; difference in metabolism positive and negative), Deisenroth Lab (AID 2284041);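 further: shift is response with S9 minus without S9 so positive means metabolism raised ER signal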
In short: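 Chemicals (0.002–200 uM, 10 points) pre-incubated 2 h with alginate-encapsulated induced male Sprague Dawley rat liver S9 or S9-free, then medium applied 24 h to VM7Luc4E2 cells; luciferase. Endpoint is per-concentration difference, S9-positive minus negative.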

Measured: AC50

CN(C[C@@H](CC[N+]12CCC(C3CCCCC3)(CC1)CC2)c1ccc(Cl)c(Cl)c1)C(=O)c1cc(C(F)(F)F)cc(C(F)(F)F)c1
active: [1] 8.36 µM | [2] 2.53 µM | [3] 8.89 µM | [4] 5 µM | [5] 8.37 µM | [7] 8 µM | [8] 8.29 µM
inactive: [6]

CC1=CC(=O)/C(=C(/C)O)C(=O)O1
inactive: [1] | [2] | [3] | [4] | [5] | [6] | [7] | [8]

O=C1O[C@H]([C@@H](O)CO)C(O)=C1O
not listed: [14] | [15] | [16] | [17]
inactive: all other assays above

Cc1cn([C@H]2C[C@H](N=[N+]=[N-])[C@@H](CO)O2)c(=O)[nH]c1=O
not listed: [9] | [10] | [11] | [12] | [13]
inactive: all other assays above

CC[C@@H]1C[C@H](N(Cc2cc(C(F)(F)F)cc(C(F)(F)F)c2)C(C)=O)c2cc(C(F)(F)F)ccc2N1C(=O)OC(C)C
inactive: [1] | [2] | [3] | [4] | [5] | [6] | [7]
active: [8] 3.97 µM

CCCCCCCCCCCCO
inactive: [2] | [4] | [6]
active: [1] 25.5 µM | [3] 26.7 µM | [5] 25.8 µM | [7] 28.8 µM | [8] 27.6 µM

Cc1c2ccccc2c(C)c2c1ccc1ccccc12
inactive: [3] | [4] | [5] | [6] | [15] | [17]
active: [1] 29.7 µM | [2] 35.2 µM | [7] 26.3 µM | [8] 36.9 µM | [14] 13.9 µM

O=C(O)Cn1c(=O)n(Cc2ccc(Br)cc2F)c(=O)c2ccc(Cl)cc21
active: [15] 106 µM | [17] 53.2 µM
inactive: [14] | [16]

Cc1oc2c(NC(=O)c3c(Cl)cccc3Cl)cccc2c1C(C)(C)O
inactive: [14] | [15] | [16] | [17]

O=C(Nc1ccc(Cl)cc1)Nc1ccc(Cl)c(Cl)c1
inactive: [14] | [15] | [17]
active: [16] 0.393 µM

Cc1ncc(CO)c(CO)c1O
inactive: [16]

COCC(C)OCC(C)OCC(C)O (stereo not drawn)
inactive: [14] | [15] | [17]

C[C@]12CC[C@@H]3c4ccc(O)cc4CC[C@H]3[C@@H]1CC[C@H]2O
inactive: [1] | [2] | [3] | [4] | [5] | [6] | [7] | [8] | [16]
